The record followed here is PubChem BioAssay AID540299 (ICCB-Longwood Screening Facility, Harvard Medical School, 2011).

Molecules are shown by their SMILES. Among all 100,000 compounds or so, about 440 (0.44%) were called active. Cut-off read from the data, not from the text of the source: active = inhibition above about 21% (passing the limit was not always enough); inactive = the rest. Many of the other results were omitted from the sample, so actives are more common in it than they were.

The target in the experiment is 1,4-dihydroxy-2-naphthoyl-CoA synthase (Mycobacterium tuberculosis (strain ATCC 25618 / H37Rv)) (UniProt P9WNP5). Description: M. tuberculosis MenB inhibitors, primary screen, biochemical, absorbance (AID 540299). The settings on record: MenB enzyme assay, absorbance read-out; active compounds read high; concentration not given here.
1,4-dihydroxy-2-naphthoyl-CoA synthase (Mycobacterium tuberculosis (strain ATCC 25618 / H37Rv)), sequence (P9WNP5 whole entry, looked up): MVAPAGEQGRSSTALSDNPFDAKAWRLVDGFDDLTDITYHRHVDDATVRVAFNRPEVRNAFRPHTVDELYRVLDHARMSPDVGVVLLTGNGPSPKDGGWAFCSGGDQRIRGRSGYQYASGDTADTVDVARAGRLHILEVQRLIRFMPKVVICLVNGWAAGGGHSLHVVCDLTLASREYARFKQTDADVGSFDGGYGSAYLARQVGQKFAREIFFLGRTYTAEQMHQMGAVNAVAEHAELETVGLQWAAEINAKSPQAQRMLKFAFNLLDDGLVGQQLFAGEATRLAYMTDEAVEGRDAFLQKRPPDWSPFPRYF
Turning to `COc1cccc2c(C)nc(NC3=NCN(CC4CCCO4)CN3)nc12` (stereo unspecified), the inhibition is -8.02% (inactive).
With `CCCc1ccc(OCCNC(C)=O)c(OC)c1` the figure was 11.5% (inactive); with `Cc1cccc(COC(=O)Nc2ccc(N3CCCCC3)cc2)c1`, -13.2% (inactive); with `COc1ccc(S(=O)(=O)N(C)C)cc1`, -20.5% (inactive).
The figure for `N#Cc1nc(NC(=O)c2cc(-c3cccs3)nc3ccccc23)[nH]c1C#N` is -0.59% (inactive); for `CCOC(=O)c1ccc(NC(=O)C(CC)Sc2nnc(C)n3c2cc2occc23)cc1` (stereo unspecified) it is -38.3% (inactive); for `N#CSc1ccc(N)c(Br)c1` it is 24.6% (active).
Take `C=CCn1c(=NC(C)=O)sc2cc(F)ccc21`: the inhibition was -10.2% (inactive).
With `CCN(c1ccccc1)S(=O)(=O)c1ccc(Sc2nnc(-c3cccs3)n2CC2CCCO2)nc1` (stereo unspecified) the figure was -29.5% (inactive); with `COc1cccc(-c2noc(NCCN3CCOCC3)n2)c1`, -12.4% (inactive).
The figure for `Cc1nnc(NC(=O)CSc2nnc(CNC(=O)c3ccccc3F)n2C)s1` is 27.8% (inactive).
The figure for `CCSc1nnc(C2CCN(CC(=O)Nc3ccc(N4CCCCCC4)cc3)CC2)n1C` is -53.3% (inactive); for `CN1C(=O)c2cccc(NC(=O)c3ccccc3)c2C1=O` it is -46.4% (inactive); for `CN(C)c1ccc(/C=N/NC(=O)NC23CC4CC(CC(C4)C2)C3)cc1` it is -17% (inactive).
As for `CN(C)c1ccc(C=Nc2cc(Br)c3c(c2)OCCO3)cc1`, the inhibition was 7.11% (inactive).
On to `COc1cc(S(=O)(=O)N2CCCCC2)ccc1N=Cc1c(C)[nH]n(-c2ccccc2)c1=O`, for which the inhibition was -6.35% (inactive).
The figure for `Cc1cccc(-n2nnnc2SCC(=O)c2c[nH]c3ccccc23)c1` is -3.22% (inactive); for `N#Cc1cc(Cl)c2c(c1)OCCO2` it is -39.8% (inactive); for `Cc1oc(-c2ccc(Cl)cc2)nc1CSCC(=O)N1CCc2ccccc21` it is 8.32% (inactive).
With `CC1CN(C(=O)COC(=O)c2c(F)cccc2F)CC(C)O1` (stereo unspecified) the figure was -14.9% (inactive).
With `COCCN=c1scc(-c2ccco2)n1/N=C/c1ccc(OC)cc1` the figure was -60.5% (inactive); with `CCOC(=O)N1CCC(NC(=O)Cn2nc(Cc3cccnc3)c3ccccc3c2=O)CC1`, 13.3% (inactive); with `Cc1cc(C)nc(N2CCCC(C)C2)n1` (stereo unspecified), -26.5% (inactive).
With `CCC(=O)c1c(O)ccc2c(C)cc(=O)oc12`, the inhibition is 2.91% (inactive).
With `CC(=O)NC1C(Oc2ccccc2)OC(CO)C(O)C1O` (stereo unspecified) the figure was -6.61% (inactive); with `CCN(CC)C(=O)N1CCc2cc(OC)c(OC)cc2C1c1cc2cc(C)ccc2n(C(=O)N(CC)CC)c1=O` (stereo unspecified), 4.68% (inactive); with `CCOC(=O)c1[nH]cnc1C(=O)NC1CCCCC1`, -17.9% (inactive).
With `O=C1CC2NCCc3cccc1c32` (stereo unspecified) the figure was -9.34% (inactive); with `CC(=O)N(Cc1cc2ccccc2[nH]c1=O)c1ccccc1`, -11.4% (inactive); with `Oc1ccc(-c2cccc(-c3ccc(O)cc3)c2)cc1`, -21.5% (inactive).
With `CCn1nnnc1SCC(=O)c1ccc(C)cc1C` the figure was 33.1% (active); with `COc1cc(C(=O)N2CCC(n3nnc4cc(F)ccc43)CC2)cc(OC)c1OC`, -27.8% (inactive); with `COc1cc(C)cc(CN2CCN(S(=O)(=O)c3ccccc3C#N)CC2)c1O`, -41.6% (inactive).
For the compound `Cc1c(/C=C(\C#N)C(=O)Nc2nccs2)cc(C#N)n1C`, the inhibition is 0.38% (inactive).
The figure for `COC(=O)Cc1cnc(NC(=O)CSc2nc(C(C)C)cc(=O)[nH]2)s1` is -54% (inactive).
The figure for `COc1ccc2c(CC(=O)OCC(=O)Nc3c(C)n(C)n(-c4ccccc4)c3=O)coc2c1` is -0.895% (inactive); for `O=C(OCc1ccc(-c2cc(C(F)(F)F)cc(C(F)(F)F)c2)o1)c1ccc2c(c1)CCO2` it is -6.53% (inactive); for `COc1cc(CNC(=O)c2ccc(N(C)C)cc2)cc(OC)c1OC` it is -9.81% (inactive).
With `O=C(c1ccco1)N1CCCCCCC1` the figure was 1.17% (inactive); with `CC1CC(Nc2ncnc3c2cnn3C)CC(C)(C)C1` (stereo unspecified), -4.06% (inactive).
Turning to `COc1ccc2nc(SC)[nH]c2c1`, the inhibition is 0.13% (inactive).
With `O=C(O)c1ccc(NC(=O)C2CC2)cc1` the figure was 0% (inactive); with `NCCN1C(=O)S/C(=C/c2cccs2)C1=O`, -14.2% (inactive); with `O=C(O)C1CCCN(C(=O)c2cnn(-c3ccccc3)c2-n2cccc2)C1` (stereo unspecified), 1.1% (inactive).
With `CC(=O)n1c2ccccc2c2nc(C)sc21` the figure was -21.4% (inactive); with `Cc1ccc(NC(=O)CC(C)S(=O)(=O)c2ccc3c(c2)SCC(=O)N3)cc1` (stereo unspecified), -27.7% (inactive); with `Cc1ccc2c(c1)c1c3n2CCN(C2CCO2)C3CCC1` (stereo unspecified), -8.76% (inactive).
With `CCNS(=O)(=O)c1ccc(-c2cc(C)no2)s1` the figure was -3.52% (inactive); with `COc1cccc2c1C(=O)C1C(O)=C3C(=C(O)C1C2=O)C[C@@](O)(C(=O)CO)C[C@@H]3OC1CC(N)C(O)C(C)O1` (stereo partly specified), 4.12% (inactive); with `CC(C)c1ccc(S(=O)(=O)N2CCN(S(=O)(=O)c3ccc(C(C)C)cc3)C(C)C2)cc1` (stereo unspecified), -17.6% (inactive).
Regarding `CCCC1(C(=O)OC)NC(c2ccco2)C2C(=O)N(C)C(=O)C21` (stereo unspecified), the inhibition is 29.6% (active).
The figure for `CN(CC(=O)Nc1ccccc1SCC#N)Cc1ccc(-c2ccc(Br)cc2)o1` is 30.3% (active).
With `O=C(c1nc(-c2ccc(Cl)cc2)n2c1CCCCC2)N1CCCCCC1`, the inhibition is -18.8% (inactive).
For the compound `O=C(COC(=O)c1ccc(S(=O)(=O)N2CCOCC2)cc1)Nc1ncc(Cl)cc1Cl`, the inhibition is 3.48% (inactive).
With `O=S(=O)(NCCc1ccccc1)c1ccccc1` the figure was 10.7% (inactive); with `O=C(COn1nnc2ccccc21)N1CCC(Cc2ccccc2)CC1`, -32.5% (inactive).
With `COc1ccc(-c2noc(CC(=O)N(C(C)C)C3CCCCC3)n2)cc1` the figure was -38.9% (inactive).
The figure for `O=C(Nc1ccccc1C(=O)N1CCCC1)Oc1ccccc1` is 3.13% (inactive); for `COc1ccccc1OCC(O)CN1CCOCC1` (stereo unspecified) it is 34.9% (active); for `COc1ccc(Cc2nnc3n2N=C(N)CS3)cc1` it is 8.07% (inactive).
Turning to `COc1ccc(-c2noc(CNC3CCCCC3)n2)cc1`, the inhibition is -2.19% (inactive).
With `O=C(NCCc1ccccc1)Nc1ccccc1` the figure was 8.56% (inactive); with `CCN(CC)CCn1c2ccccc2c2nc3cc(C(=O)O)ccc3nc21`, -8.07% (inactive).
With `Cc1cc(C)nc(SCC(=O)N2CCCC2c2cccs2)n1` (stereo unspecified) the figure was -1.45% (inactive).
With `CCOC(=O)c1c(NC(=O)c2cc(-n3cnnc3)ccc2Cl)sc2c1CCCC2` the figure was -11.9% (inactive); with `CNCC(O)CN1CCN(c2ccccc2OC)CC1` (stereo unspecified), -10.5% (inactive); with `O=C(O)CC(c1ccccc1)c1cc(Cl)ccc1O` (stereo unspecified), 2.19% (inactive).
Consider `COc1cccc(-n2c(=S)sc3c(=O)n4[nH]c(=O)c5ccccc5c4nc32)c1`, for which the inhibition is -24.4% (inactive).
With `COc1ccc(S(N)(=O)=O)cc1C(=O)OC1CCCCC1=O` (stereo unspecified) the figure was -12.8% (inactive).
The figure for `CCn1c(SCc2cc(=O)n3ccsc3n2)nnc1-c1cccs1` is 9.46% (inactive); for `c1cc(-c2nn[nH]n2)ccc1CN1CCCCC1` it is -0.56% (inactive); for `CC1CCCCN1C(=O)c1ccc2ccccc2n1` (stereo unspecified) it is -16.5% (inactive).
With `CCc1cc(CC)c(CO)c(CC)c1/C=N/O`, the inhibition is -27% (inactive).
`Fc1ccc(C=Nc2ccc3c(c2)OCO3)cc1`: the inhibition is 10.6% (inactive).
With `Cc1cc(NC(=O)[C@H](C)NC(=O)c2ccco2)ccc1Br` the figure was 0.245% (inactive); with `O=C(COc1ncnc2c1cnn2-c1ccccc1)N1CCc2ccccc21`, -28.4% (inactive).
Take `COC(=O)c1ccc(NC(=O)C(C(C)C)N2C(=O)c3ccccc3C2=O)cc1` (stereo unspecified): the inhibition was 0.235% (inactive).
The figure for `N#CC(C#N)=Cc1ccc(OC(=O)c2cccs2)cc1` is 0.71% (inactive); for `O=C(Cn1cc(C(F)(F)F)ccc1=O)Nc1ccc(S(=O)(=O)N2CCCC2)cc1` it is 17% (inactive).
Take `CCN1C(=O)C2C(c3cccs3)NC(C)(C(=O)OC)C2C1=O` (stereo unspecified): the inhibition is 15.1% (inactive).
With `COc1ccc(N(CCC#N)S(=O)(=O)c2ccc(Cl)cc2)cc1` the figure was 34.8% (active); with `Cc1ccc(NC(=O)CN2CCc3ccccc32)cc1C`, -19.3% (inactive); with `COc1ccc(CNCC(O)c2nnn(C)n2)cc1OC` (stereo unspecified), -32.7% (inactive).
Regarding `CCN(CC)c1ccc2cc(C(N)=O)/c(=N\NC(=O)c3ccccc3)oc2c1`, the inhibition was -13.9% (inactive).
The figure for `Cc1ccc2oc(=O)c3cnn(CC(=O)n4c(C)cc5ccccc54)c3c2c1` is -3.43% (inactive).
Consider `Cc1nc2ccc(NC(=O)CC(C)(C)C)cc2s1`, for which the inhibition was -7.18% (inactive).
With `Cc1noc2nc(C(F)(F)F)cc(C(F)(F)F)c12` the figure was -1.29% (inactive); with `COc1ccc(C(=O)OCc2ccccn2)cc1`, -2.18% (inactive); with `CC1CC(C)CN(C(=O)COC(=O)c2ccccc2NC(=O)c2ccco2)C1` (stereo unspecified), 9.45% (inactive).
The figure for `CCc1ccc2[nH]c(=O)c(CN(Cc3ccco3)C(=O)c3ccccc3)cc2c1` is -39% (inactive); for `O=C(c1ccccc1)N1CCN(c2cccc(Cl)c2)CC1` it is -21% (inactive); for `Cc1cccc(C(=O)Nc2ccc(NC(=O)c3ccco3)cc2)c1` it is -25.7% (inactive).
With `CC(=O)Oc1ccc(N(C(C)=O)S(=O)(=O)c2ccc(Cl)cc2)cc1` the figure was -5.01% (inactive); with `COc1ccc(C2NNC(=S)S2)cc1` (stereo unspecified), 1.67% (inactive); with `CCCC(=O)N1CCN(c2ccc(NC(=O)c3ccco3)cc2Cl)CC1`, 36.3% (active).
`CCO/C=N/c1c(C(=O)OCC)c2nc3ccccc3nc2n1Cc1ccccc1`: the inhibition was -29.7% (inactive).
With `S=C(NC1CCCCC1)NN1CCOCC1` the figure was -1.62% (inactive).
The figure for `CCc1ccc(N/N=C(\C#N)C(=O)N2CCN(C)CC2)cc1` is -139% (inactive); for `CCC(/C=N/N1C(=O)c2ccccc2C1=O)CC` it is 4.86% (inactive).
The figure for `CC(Sc1nnnn1C)C(=O)C12CC3CC(CC(C3)C1)C2` (stereo unspecified) is -36% (inactive); for `CS(=O)(=O)Cc1ccccc1` it is 28.2% (active).
Consider `COc1ccc(OCCNS(=O)(=O)Cc2ccccc2)cc1`, for which the inhibition is -18.2% (inactive).
With `COCC(=O)N(CCc1ccccc1)Cc1cc2cccc(C)c2n2nnnc12` the figure was 5.43% (inactive); with `CCO/C(C)=N\Oc1nc2nonc2nc1O/N=C(/C)OCC`, 28.8% (active).
On to `Oc1ccc(SSc2ccc(O)cc2)cc1`, for which the inhibition was 40.7% (active).
With `Clc1ncn(CCOc2ccccc2)c1Cl` the figure was 3.99% (inactive).

As usually defined, the inhibition is the drop in the measured response relative to a control, in per cent.
